Source: PubChem BioAssay (NCATS)
Where “and” joins values, the source holds several entries; their conditions need not be identical. Identical values can stand only once. Results filed as inconclusive are left out. Entries that show only a call come without a potency. Unmarked numbers belong to inactive results. Calls of active or inactive are those of the source. The call rests on the fitted dose curve; in most records, active means well fitted curve in the direction sought with a large enough effect; inconclusive means small, poorly fitted or top-dose-only effect, or another doubt; inactive means no such curve, though single readings can be large; an effect the other way counts as inactive or inconclusive.

How the values were obtained:
[1] = Viability qHTS for spleen associated tyrosine kinase inhibitor (SYKi) drug resistant MV4-11 cells (AID 1963824); further: nearly all actives have a fitted effect of over 35% in size; further: potency means the concentration at half of the fitted maximal effect
Method in brief: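 SYK inhibitor-resistant MV4-11 AML cells, 500 per well, added to predispensed compounds and incubated 72 hr at 37 C, 5% CO2. Viability measured by CellTiter-Glo luminescence after 10 min at room temperature.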

[2] = Cellular viability qHTS for adrenocortical cancer (ACC) cell line NCI-H295R (AID 1963990); further: nearly all actives have a fitted effect of over 60% in size; further: potency means the concentration at half of the fitted maximal effect
Method in brief: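 IC50 and maximal efficacy derive from four-parameter logistic modelling of titration curves, with reads scaled between DMSO-only wells (0%) and doxorubicin hydrochloride (100% inhibition). Compounds spanned up to 46 uM over 48 h.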

[3] = Cellular viability qHTS for adrenocortical cancer (ACC) cell line SW-13 (AID 1963989); conditions: SW-13 ACC cells viability, CellTiter-Glo, 48 h; activity (max response): active compounds read low;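 further: cells grown in serum-free medium with ITS supplement; nearly all actives have a fitted effect of over 65% in size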
Method in brief: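 Luminescent ATP read-out (CellTiter-Glo, 20 min at room temperature) measured metabolically competent SW-13 cells after 48 h compound treatment. Final concentrations spanned up to 46 uM; bortezomib served as positive control.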

[4] = Quantitative highthroughput screen to assess conditional lethalithy of NOMO1 cells grown in RPMI1640 with untreated serum (RPMI+s) (AID 1963876); further: nearly all actives have a fitted effect of over 35% in size; further: potency means the concentration at half of the fitted maximal effect
Method in brief: (§1)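 Each medium arm—HPLM with 10% dialyzed FBS, or RPMI1640 with 5 mM glucose and 10% untreated or dialyzed FBS—was screened against an 11-point, 3-fold compound titration for 48 h at 37 °C, with CellTiter-Glo luminescence as endpoint.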

[5] = Quantitative highthroughput screen to assess conditional lethalithy of NOMO1 cells grown in RPMI1640 with dialyzed fetal bovine serum (RPMI+ds) (AID 1963877); further: nearly all actives have a fitted effect of over 30% in size; further: potency means the concentration at half of the fitted maximal effect; on Viability: series mostly up to about 46 µM
Method in brief: as §1

[6] = Quantitative highthroughput screen to assess conditional lethalithy of NOMO1 cells grown in Human Plasma-Like Medium with dialyzed fetal bovine serum (HPLM+ds) (AID 1963878); further: nearly all actives have a fitted effect of over 35% in size; further: potency means the concentration at half of the fitted maximal effect
Method in brief: as §1

[7] = Quantitative highthroughput screen to assess conditional lethalithy of P12 Ichikawa cells grown in Human Plasma-Like Medium with dialyzed fetal bovine serum (HPLM+ds) (AID 1963879); conditions: Potency: viability; further: nearly all actives have a fitted effect of over 35% in size; further: potency means the concentration at half of the fitted maximal effect; on Viability: series mostly up to about 46 µM
Method in brief: as §1

[8] = Quantitative highthroughput screen to assess conditional lethalithy of P12 Ichikawa cells grown in RPMI1640 with dialyzed fetal bovine serum (RPMI+ds) (AID 1963880); conditions: Potency: P12-Ichikawa viability; further: nearly all actives have a fitted effect of over 35% in size; further: potency means the concentration at half of the fitted maximal effect
Method in brief: as §1

[9] = Quantitative highthroughput screen to assess conditional lethalithy of P12 Ichikawa cells grown in RPMI1640 with untreated serum (RPMI+s) (AID 1963881); conditions: Potency: viability; further: nearly all actives have a fitted effect of over 35% in size; further: potency means the concentration at half of the fitted maximal effect; on Viability: series mostly up to about 46 µM
Method in brief: as §1

[10] = Quantitative highthroughput screen to assess conditional lethalithy of SEM cells grown in Human Plasma-Like Medium with dialyzed fetal bovine serum (HPLM+ds) (AID 1963882); further: nearly all actives have a fitted effect of over 35% in size; further: potency means the concentration at half of the fitted maximal effect; on Viability: series mostly up to about 46 µM
Method in brief: as §1

[11] = Quantitative highthroughput screen to assess conditional lethalithy of SEM cells grown in RPMI1640 with unreated serum (RPMI+s) (AID 1963883); further: nearly all actives have a fitted effect of over 35% in size; further: potency means the concentration at half of the fitted maximal effect
Method in brief: as §1

[12] = Quantitative highthroughput screen to assess conditional lethalithy of SEM cells grown in RPMI1640 with dialyzed fetal bovine serum (RPMI+ds) (AID 1963884)
Method in brief: as §1

**Q.** For `O=C(O)c1ccccc1Nc1cccc(C(F)(F)F)c1`, which Potency [1] is on record?
**A.** inactive

**Q.** And the Potency [2]?
**A.** inactive

**Q.** What does the source list for `CCCCCCCCCCCCCCNCCO`?
**A.** Potency [1]: 16.8 µM (active); Potency [2]: 23.1 µM (active)

**Q.** What does the source list for `CC1(C(=O)O)CCC2(C)CCC3(C)C(=CC(=O)C4C5(C)CCC(OC6OC(C(=O)O)C(O)C(O)C6OC6OC(C(=O)O)C(O)C(O)C6O)C(C)(C)C5CCC43C)C2C1` (stereo not drawn)?
**A.** Potency [1]: inactive; activity (max response) [3]: 1.77%; Potency [2]: inactive

**Q.** For `Cc1cc(C(=O)Nc2cc(Oc3ccc4nc(NC(=O)C5CC5)cn4n3)ccc2C)n(C)n1`, which Potency [1] is on record?
**A.** 14.8 µM (active)

**Q.** And the Potency [2]?
**A.** 22.4 µM (active)

**Q.** What does the source list for `C#C[C@]1(OC(C)=O)CC[C@H]2[C@@H]3CCC4=C[C@@H](OC(C)=O)CC[C@@H]4[C@H]3CC[C@@]21C`?
**A.** Potency [1]: 21.1 µM (active) and 14.6 µM (active); Potency [2]: 20.6 µM (active)

**Q.** With `CC1=C(/C=C/C(C)=C/C=C/C(C)=C\C(=O)O)C(C)(C)CCC1` as the compound, how does the Potency [1] read?
**A.** 6.61 µM (active)

**Q.** What about the activity (max response) [3] of the same compound?
**A.** -0.514%

**Q.** And the Potency [2]?
**A.** inactive

**Q.** What does the source list for `COc1cc2c(NC3CCN(C)CC3)nc(N3CCCN(C)CC3)nc2cc1OCCCN(C)C`?
**A.** Potency [1]: 18.6 µM (active); Potency [2]: inactive

**Q.** Which Potency [1] does the source give for `COc1cc2ncnc(Nc3cccc(Cl)c3F)c2cc1OC(=O)N1CCN(C)C[C@H]1C` here?
**A.** 7.31 µM (active)

**Q.** What about the Potency [2] of the same compound?
**A.** inactive

**Q.** Which results are given for `O=C(OCCOCCO)c1ccccc1Nc1cccc(C(F)(F)F)c1`?
**A.** Potency [1]: 14.6 µM (active); Potency [2]: 25.9 µM (active)

**Q.** With `CC1CC(OC(=O)c2ccccc2O)CC(C)(C)C1` (stereo not drawn) as the compound, how does the Potency [1] read?
**A.** inactive

**Q.** What about the Potency [2] of the same compound?
**A.** inactive

**Q.** Which Potency [1] does the source give for `CC(C)Oc1ccc(-c2nc(-c3cccc4c3CC[C@@H]4NCCO)no2)cc1C#N` here?
**A.** 11.8 µM (active)

**Q.** What about the Potency [2] of the same compound?
**A.** 28.2 µM (active)

**Q.** With `CC1=NN(c2ccc(C(=O)O)cc2)C(=O)/C1=C/c1ccc(-c2cc(C)c(C)cc2[N+](=O)[O-])o1` as the compound, how does the Potency [1] read?
**A.** 18.6 µM (active)

**Q.** And the Potency [2]?
**A.** inactive

**Q.** Which results are given for `CN1CCN(CCC(=O)N2c3ccccc3Sc3ccc(C(F)(F)F)cc32)CC1`?
**A.** Potency [1]: 23.7 µM (active); Potency [2]: 23.1 µM (active)

**Q.** For `CCCOc1ccc(CCc2nc3cc(-c4c(C)noc4C)ccc3n2CCN2CCOCC2)cc1`, which Potency [1] is on record?
**A.** 5.25 µM (active)

**Q.** And the Potency [2]?
**A.** 22.4 µM (active)

**Q.** For `Cc1ccc2nc(N)[nH]c(=O)c2c1Sc1ccncc1`, which Potency [1] is on record?
**A.** 4.61 µM (active)

**Q.** What about the Potency [2] of the same compound?
**A.** inactive

**Q.** Which Potency [1] does the source give for `COc1cc(C(=S)N2CCOCC2)cc(OC)c1OC` here?
**A.** inactive

**Q.** And the activity (max response) [3]?
**A.** 1.86%

**Q.** What about the Potency [2] of the same compound?
**A.** inactive

**Q.** With `CN(Cc1ccccc1)C(=O)c1ccc(S(=O)(=O)Nc2ccccc2)cc1` as the compound, how does the Potency [1] read?
**A.** 14.8 µM (active)

**Q.** And the Potency [2]?
**A.** inactive

**Q.** What does the source list for `COc1ccc2[nH]c(S(=O)Cc3ncc(C)c(OC)c3C)nc2c1` (stereo not drawn)?
**A.** Potency [1]: 1.64 µM (active); Potency [2]: inactive

**Q.** With `CC/C(=C(/c1ccc(/C=C/C(=O)O)cc1)c1ccc2[nH]ncc2c1)c1ccc(F)cc1Cl` as the compound, how does the Potency [1] read?
**A.** 16.6 µM (active)

**Q.** What about the Potency [2] of the same compound?
**A.** 15.8 µM (active)

**Q.** With `Nc1cccc2c(N)cccc12` as the compound, how does the Potency [1] read?
**A.** 0.545 µM (active)

**Q.** What about the Potency [2] of the same compound?
**A.** 39.8 µM (active)

**Q.** For `CCOC(=O)[C@@](C)(N)Cc1ccc(O)c(O)c1`, which Potency [1] is on record?
**A.** inactive

**Q.** And the activity (max response) [3]?
**A.** -4.97%

**Q.** And the Potency [2]?
**A.** inactive

**Q.** For `COC1CCN(C(=O)c2cc(Cc3n[nH]c(=O)c4ccccc34)ccc2F)CC1`, which Potency [1] is on record?
**A.** 14.8 µM (active)

**Q.** What about the Potency [2] of the same compound?
**A.** inactive

**Q.** Which Potency [1] does the source give for `O=C(Oc1cccc2cccnc12)c1ccccc1` here?
**A.** inactive

**Q.** What about the Potency [2] of the same compound?
**A.** 23.1 µM (active)

**Q.** With `CCNC(=O)CCC/C=C\C[C@@H]1[C@@H](/C=C/C(O)CCc2ccccc2)[C@@H](O)C[C@@H]1O` (stereo partly drawn) as the compound, how does the Potency [1] read?
**A.** 14.8 µM (active)

**Q.** What about the Potency [2] of the same compound?
**A.** inactive

**Q.** Which Potency [1] does the source give for `C#Cc1cccc(Nc2ncnc3cc4c(cc23)OCCOCCOCCO4)c1` here?
**A.** 18.6 µM (active)

**Q.** What about the Potency [2] of the same compound?
**A.** 11.2 µM (active)

**Q.** What does the source list for `Nc1ncnc2c1ncn2[C@@H]1O[C@@H](CO)[C@H](O)[C@H]1O`?
**A.** Potency [4]: inactive; Potency [5]: inactive; Potency [6]: inactive; Potency [7]: inactive; Potency [8]: inactive; Potency [9]: inactive

**Q.** What does the source list for `C[C@H](Cn1cnc2c(N)ncnc21)OCP(=O)(O)O`?
**A.** Potency [4]: inactive; Potency [5]: inactive; Potency [6]: inactive; Potency [7]: inactive; Potency [8]: inactive; Potency [9]: inactive; Potency [10]: inactive; Potency [11]: inactive; Potency [12]: inactive

**Q.** What does the source list for `O=C1NC(=O)C(=Cc2ccc3nccc(-c4ccncc4)c3c2)S1`?
**A.** Potency [4]: 2.64 µM (active); Potency [5]: 1.32 µM (active); Potency [6]: 0.662 µM (active); Potency [7]: 7.43 µM (active); Potency [8]: 1.87 µM (active); Potency [9]: 1.87 µM (active); Potency [10]: 0.935 µM (active); Potency [11]: 0.935 µM (active)

**Q.** With `Nc1ncnc2c1ncn2[C@@H]1O[C@H](CO)C[C@@H]1O` as the compound, how does the Potency [4] read?
**A.** inactive

**Q.** What about the Potency [5] of the same compound?
**A.** inactive

**Q.** What about the Potency [6] of the same compound?
**A.** inactive

**Q.** What about the Potency [7] of the same compound?
**A.** inactive

**Q.** And the Potency [8]?
**A.** inactive

**Q.** What about the Potency [9] of the same compound?
**A.** inactive

**Q.** For `Cc1c(-c2cccc3c(CCCOc4cccc5ccccc45)c(C(=O)O)n(Cc4cccnc4)c23)c(COc2ccc(N3CCN([S+](=O)([O-])N(C)C)CC3)cc2)nn1C`, which Potency [4] is on record?
**A.** inactive

**Q.** What about the Potency [5] of the same compound?
**A.** inactive

**Q.** And the Potency [6]?
**A.** inactive

**Q.** And the Potency [7]?
**A.** inactive

**Q.** And the Potency [8]?
**A.** inactive
